Most compounds without a hit are left out; they make up all but 2.3% or so of the library.
BCLXL inh – inhibitors of human Bcl-xL; Q07817; GST-Bcl-xL / FITC-Bim BH3 peptide fluorescence polarization; inhibition, % at 10.9 µM; 0.7% of 320,000 active;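 active = inhibition above the mean of all tested compounds plus 3 SD, cutoff set per campaign, cut at about 30% in these data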;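 also: 0% = DMSO wells and 100% = unlabeled Bim-BH3 peptide competitor; inhibitors lower millipolarization by displacing the labeled peptide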
MCL1 BIM primary – MCL1-BIM-BH3 interaction inhibition (human); 0.68% of 320,000 active; GST-MCL1 / FITC-Bim-BH3 fluorescence polarization; inhibition, % at 10.9 µM; Q07820;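 active = inhibition above the mean inhibition of all tested compounds plus 3 SD, set per campaign, cut at about 40% in these data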;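 also: 0% = DMSO wells and 100% = unlabeled Bim-BH3 peptide control; higher means more loss of mP so more displacement of Bim peptide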
Target sequence (Q07820 whole entry, looked up): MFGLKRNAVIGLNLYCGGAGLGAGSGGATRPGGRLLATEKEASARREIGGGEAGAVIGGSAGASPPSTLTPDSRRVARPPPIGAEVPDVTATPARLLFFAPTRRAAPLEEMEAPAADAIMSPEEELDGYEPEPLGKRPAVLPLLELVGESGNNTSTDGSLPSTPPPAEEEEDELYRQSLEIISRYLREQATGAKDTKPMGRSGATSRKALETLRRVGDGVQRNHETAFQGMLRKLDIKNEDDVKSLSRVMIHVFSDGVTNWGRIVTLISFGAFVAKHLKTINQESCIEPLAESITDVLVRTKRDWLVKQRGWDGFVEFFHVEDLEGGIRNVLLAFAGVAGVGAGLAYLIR
Bim-Mcl-1 – disrupts Bim peptide binding to human Mcl-1; AID 1009; 0.1% of 190,000 active; Bead-based flow cytometry, Bim peptide-Mcl-1 binding; inhibition, % at 10 µM; in the data active = inhibition above about 40%;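 also: 0% = no compound tracer wells and 100% = peptide blocker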
GLD-1 RNA inh – GLD-1-TGE RNA interaction inhibition (C. elegans) | purified GLD-1 + fluorescein TGE RNA, fluorescence polarization | 0.44% of 320,000 active | AID 2280 | inhibition, % at 5.96 µM;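 active = percent inhibition above a per-plate cutoff, the plate mean of test compounds plus 3 SD, cut at about 30% in these data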;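 also: 0% = DMSO wells with GLD-1 and probe and 100% = wells lacking GLD-1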
Mcl1-Bid inh – Mcl-1/Bid interaction inhibition. TR-FRET Mcl-1/Bid-Dy647 peptide binding, 1536-well. inhibition, % at 21.7 µM. 0.97% of 220,000 active. AID 1021;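 active = compounds that cut the binding signal by more than half at the single screening dose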;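 also: His-tagged Mcl-1 with europium anti-His antibody binding Bid BH3 peptide; 0% = Mcl-1 plus peptide wells and 100% = peptide-only wells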
Mcl1-Noxa inh – disrupts binding of human Mcl-1 to Noxa peptide | inhibition, % at 21.7 µM | 1.5% of 220,000 active | TR-FRET Mcl-1/Noxa peptide binding, 2 h;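 active = compounds that cut the protein-peptide binding signal by more than 50% relative to plate controls in a single-dose test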;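 also: His-tagged Mcl-1 with rhodamine Noxa BH3 peptide and terbium anti-His antibody; 0% = Mcl-1 plus Noxa peptide wells and 100% = peptide-only wells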
Bcl-xL conf – Bcl-xL (human) inhibition, MCL1 counter-screen confirmation. shares compounds with MCL1 BIM primary. GST-Bcl-xL / FITC-Bim BH3 peptide FP binding. inhibition, % at 10.9 µM. 54% of 1,700 active;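 active = inhibition above a cutoff equal to the mean inhibition of all tested compounds plus 3 SD, cut at about 30% in these data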;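 also: 0% = DMSO wells and 100% = unlabeled Bim BH3 control peptide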
MCL1 BIM confirm – confirmation of human MCL1 and BIM-BH3 interaction inhibitors | 61% of 1,700 active | GST-MCL1 / FITC-Bim-BH3 fluorescence polarization | inhibition, % at 10.9 µM | AID 2168 | shares compounds with MCL1 BIM primary;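 active = inhibition above the average of all tested compounds plus 3 SD, cut at about 40% in these data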;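 also: 0% = DMSO wells and 100% = unlabeled Bim-BH3 control peptide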
GLD-1 TGE cf – GLD-1 TGE RNA interaction inhibition, confirmation. 10% of 550 active. shares compounds with GLD-1 RNA inh. GLD-1/FL-TGE RNA fluorescence polarization, biochemical. inhibition, % at 5.96 µM;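 active = average inhibition across triplicates above the hit cutoff set in the primary screen, cut at about 32% in these data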;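 also: 0% = GLD-1 with RNA probe and DMSO and 100% = wells lacking GLD-1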
* hit, by the source's call; nt = not tested or not shown; + = active, no number.

SMILES | BCLXL inh | MCL1 BIM primary | Bim-Mcl-1 | GLD-1 RNA inh | Mcl1-Bid inh | Mcl1-Noxa inh | Bcl-xL conf | MCL1 BIM confirm | others
COc1cc2c(C(=O)N3CCN(C)CC3)c(C)n(C)c2cc1Br | 39.8* | 42.0* | -7.0 | 37.6* | -1.8 | 6.0 | nt | nt | GLD-1 TGE cf=5.2
O=c1[nH]c(=O)n(Cc2ccc(F)cc2)c(O)c1C=Nc1ccc(Cl)cc1 | -5.4 | -3.1 | -2.0 | -3.9 | 3.2 | 21.2 | nt | nt
COc1ccc(N2C(=O)CC(N3CCC(n4c(=O)[nH]c5ccccc54)CC3)C2=O)cc1 (stereo not drawn) | 2.8 | -4.2 | 2.0 | 7.4 | -9.1 | 23.2 | nt | nt
CC1=NCCc2c1[nH]c1cc(O)ccc21 | + | + | nt | + | nt | nt | + | +
Nc1cccc(N=Cc2c(O)n(Cc3ccc(F)cc3)c(=O)[nH]c2=O)c1 | 66.4* | 83.8* | -2.0 | -63.5 | -27.1 | 9.2 | 15.7 | 1.6
COC(=O)[C@@]1(C#N)[C@@H]2C=CC(C(C)=O)=CN2[C@@H](C(N)=O)[C@@H]1c1ccc(F)cc1 | 72.2* | 81.4* | nt | 43.9* | -36.4 | 4.8 | 149.0* | 188.8* | GLD-1 TGE cf=97.3*
COC(=O)C1=C(c2ccc(-c3ccccc3)c(F)c2)C[C@@H]2CC[C@H]1N2C(=O)NCCOc1ccc(OC)cc1 | -4.4 | 0.3 | nt | 4.4 | nt | nt | nt | nt
O=[N+]([O-])c1cc(S(=O)(=O)c2ccc(O)c([N+](=O)[O-])c2)ccc1O | 14.7 | 47.3* | 0.0 | -2.9 | -70.0 | 84.9* | 24.0 | 71.9*
CC1CCCC(NC(=O)COC(=O)c2cn(C)c3ccccc23)C1C (stereo not drawn) | -2.5 | -1.5 | nt | -3.6 | nt | nt | nt | nt
O=c1[nH]c2ccccc2n1CCCN1CCC(n2c(=O)[nH]c3cc(Cl)ccc32)CC1 | 36.7* | 54.0* | 0.0 | 29.5 | -9.4 | 23.2 | 9.7 | 5.8
NC(Cc1cc(O)c(O)cc1O)C(=O)O (stereo not drawn) | 66.8* | 95.4* | nt | 13.5 | nt | nt | 54.6* | 96.1*
CN1C[C@H](CO)C=C2c3cccc4[nH]cc(c34)C[C@H]21 | 70.0* | 79.1* | 1.0 | 63.6* | -22.7 | 19.3 | 65.1* | 86.7* | GLD-1 TGE cf=16.6
CC1=C[C@@H]2c3cccc4[nH]cc(c34)C[C@H]2N(C)C1 | 168.9* | + | nt | 118.2* | nt | nt | 141.1* | 163.2*
N=C1c2ccccc2CN1NC(=O)c1ccco1 | nt | nt | nt | 5.5 | nt | nt | nt | nt
CN1Cc2c(c(C#N)c(N)n(C)c2=S)CC1(C)C | 94.3* | 102.7* | 5.0 | 46.1* | -64.7 | 15.3 | 144.0* | 184.6* | GLD-1 TGE cf=26.9
COCCO[C@H]1CCC2C3CC=C4C[C@@H](O)CC[C@]4(C)C3CC[C@@]21C (stereo partly drawn) | nt | nt | nt | 5.4 | nt | nt | nt | nt
CC(C)[C@@]1(NC(=O)[C@@H]2C=C3c4cccc5[nH]cc(c45)C[C@H]3N(C)C2)O[C@@]2(O)[C@@H]3CCCN3C(=O)[C@H](Cc3ccccc3)N2C1=O | nt | nt | 5.0 | nt | -9.3 | 24.2 | nt | nt
Nc1cc2nc3ccccc3nc2cc1N | 95.6* | 140.4* | nt | 36.0* | -55.3 | 51.2* | + | + | GLD-1 TGE cf=60.6*
COc1cc(OC)c(OC)cc1/C=C1/C(=O)NC(=O)N(Cc2ccccc2)C1=O | -16.9 | -17.9 | nt | -10.2 | -32.7 | 8.1 | nt | nt
C[C@]12C[C@@H](O)[C@H](O)CC1=CCC1C2CC[C@@]2(C)C1CC[C@@H]2O (stereo partly drawn) | nt | nt | nt | 2.7 | nt | nt | nt | nt
Cc1cc(/C=C2\C(=O)NC(=O)N(Cc3ccccc3)C2=O)c(C)n1C1CC1 | -2.4 | 66.9* | 4.0 | 0.0 | -47.2 | -16.8 | 18.7 | 16.9

Source: PubChem (several laboratories)
